KCNQ2 pot = potentiators of rat KCNQ2 potassium channel; CHO-K1 KCNQ2, FluxOR thallium flux fluorescence; stronger effect = higher value; 310,000 compounds, 0.54% hits; AID 2239, 2010; Potassium voltage-gated channel subfamily KQT member 2 (Rattus norvegicus), O88943; B-score at 10 µM;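 active = fluorescence ratio B-score at least 3 SD of library B-scores, with initial fluorescence B-score within 3 of them, cut at about 5.3 in these data; same plate scores as AID 2156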;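 note: B-score of peak minus minimum over baseline fluorescence ratio after K+ and Tl+ stimulus; positive B-score means potentiation of KCNQ2 with more thallium influx and brighter signal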
Target sequence (O88943 whole entry, looked up): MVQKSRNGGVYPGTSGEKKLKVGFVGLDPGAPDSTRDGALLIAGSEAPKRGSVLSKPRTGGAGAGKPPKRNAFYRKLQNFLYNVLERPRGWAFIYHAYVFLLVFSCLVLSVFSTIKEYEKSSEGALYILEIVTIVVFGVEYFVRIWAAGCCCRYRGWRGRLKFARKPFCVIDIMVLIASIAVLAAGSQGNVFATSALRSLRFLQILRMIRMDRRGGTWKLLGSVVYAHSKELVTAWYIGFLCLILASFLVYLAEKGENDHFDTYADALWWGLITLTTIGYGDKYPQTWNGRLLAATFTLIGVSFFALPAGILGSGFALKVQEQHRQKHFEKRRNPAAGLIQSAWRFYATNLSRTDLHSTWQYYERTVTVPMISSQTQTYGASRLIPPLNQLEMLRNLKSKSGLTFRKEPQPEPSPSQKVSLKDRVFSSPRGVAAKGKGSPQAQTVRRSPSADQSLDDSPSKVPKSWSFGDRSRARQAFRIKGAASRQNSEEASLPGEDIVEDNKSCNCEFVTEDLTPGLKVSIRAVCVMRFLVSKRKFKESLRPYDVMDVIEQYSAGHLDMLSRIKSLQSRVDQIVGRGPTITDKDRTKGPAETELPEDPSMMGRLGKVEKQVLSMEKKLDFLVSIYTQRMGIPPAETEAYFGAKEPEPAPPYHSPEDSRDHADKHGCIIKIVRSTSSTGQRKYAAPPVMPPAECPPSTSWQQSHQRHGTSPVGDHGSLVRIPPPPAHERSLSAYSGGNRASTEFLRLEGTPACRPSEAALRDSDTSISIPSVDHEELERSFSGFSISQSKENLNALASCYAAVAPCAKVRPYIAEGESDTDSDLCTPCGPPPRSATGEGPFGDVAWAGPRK
KCNQ2 block = rat KCNQ2 potassium channel inhibitors, primary screen, cell-based, CHO-K1, FluxOR thallium flux, B-score. Potassium voltage-gated channel subfamily KQT member 2 (Rattus norvegicus), O88943. 310,000 compounds, 1.1% hits. B-score at 10 µM. 20 min; stronger effect = lower value;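 active = fluorescence ratio B-score at most minus 3 library SDs, with starting brightness B-score within 2 library SDs, cut at about -5.5 in these data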
* hit, by the source's call; i = inactive; / = not tested or not shown. Most compounds without a hit are left out; they make up all but 1.6% or so of the library.

SMILES	KCNQ2 pot	KCNQ2 block
Cc1ccc(S(=O)(=O)c2cc3c(=O)n4cccc(C)c4nc3n(Cc3ccncc3)c2=N)cc1	/	i
O=C(NN=C1C2CC3CC1CC(Cl)(C3)C2)c1ccccn1	/	i
Cc1cc(NCc2ccccn2)n2ncc(-c3ccc(Cl)cc3)c2n1	0.08	i
O=C(CCN1CCCCC1)c1ccccc1	/	i
FC(F)(F)c1nnc(-c2ccccc2)nc1Oc1ccc(Cl)cc1Cl	-7.72	-7.72*
O=C1CS/C(=N/N=C/c2cccs2)N1Cc1ccc(F)cc1	/	i
CCOC(=O)Cn1c(S(=O)(=O)Cc2ccc(Cl)cc2)nc(-c2ccccc2)c1-c1ccccc1	-6.52	-6.52*
Cc1ccc(OCCCCN2CCCCC2)c(C)c1	0.92	i
CC(C)COC(=O)c1cc(=O)[nH]c2ccccc12	0.91	i
CCN(CC)CCn1c(NCc2nc3ccccc3n2Cc2ccccc2)nc2ccccc21	-6.2	-6.2*
CC(C)c1ccc(NC(=O)[C@H](Cc2c[nH]c3ccccc23)NC(=O)[C@@H]2Cc3ccccc3CN2)cc1	-8.23	-8.23*
O=C(OCc1ccccc1)c1cn(-c2ccccc2)nc1-c1ccncc1	0.5	i
COc1cccc(C(=O)NCC2(c3ccccc3)CCCC2)c1OC	-5.9	-5.9*
O=C(COc1ccc([N+](=O)[O-])cc1)Nc1nnc(-c2cccnc2)s1	/	i
COc1cccc(NC(=O)c2ccc(NC(=O)C(C)(C)C)cc2)c1	1.23	i
O=C(Cc1c2ccccc2nc2ccccc12)c1ccccc1	/	i
O=C(CSc1nc2ccccc2c(=O)n1-c1ccc(F)cc1)Nc1cc(S(=O)(=O)N2CCOCC2)ccc1Cl	/	i
Cc1cccc(N(CC(=O)Nc2ccccc2-c2ccccc2)S(=O)(=O)c2ccccc2)c1C	/	i
CCC(NC(=O)c1cncc(Br)c1)c1ccccc1 (stereo not given)	/	i
Cc1ccc(/C(O)=C2/C(=O)C(=O)N(c3ccccn3)C2c2cccc([N+](=O)[O-])c2)cc1 (stereo not given)	/	i
Nc1c2c(nc3ccc(Br)cc13)N(C1CCCCC1)CC2	-5.85	-5.85*
Cc1ccc(NC(=O)CSc2ncc3ccccn23)cc1	1.66	i
C/C(=N\NC(=O)c1cccnc1)c1ccc(OC2OCCOC2Oc2ccc(/C(C)=N/NC(=O)c3cccnc3)cc2)cc1 (stereo not given)	0.47	i
COc1ccccc1C(CC(=O)O)NS(=O)(=O)c1ccc2c(c1)N(C(C)=O)CC(C)O2 (stereo not given)	/	i
CCCn1c(C2CCCN2c2nc(-c3cccc(Br)c3)cs2)nc2ccccc21 (stereo not given)	2.93	i
SMILES	KCNQ2 pot	KCNQ2 block
COc1ccc(C(=O)NC(=S)Nc2ccc3[nH]c(=O)[nH]c3c2)c(OC)c1	/	i
CS(=O)(=O)N(CC(=O)NCc1ccccc1)Cc1ccc(Cl)cc1	/	i
O=C(NC1CCCCC1)C(c1cccs1)N(C(=O)Cc1c[nH]c2ccccc12)c1ccc(F)cc1 (stereo not given)	-6.76	-6.76*
COc1ccc(OC)c(/C=N\NC(=O)c2cc3c(ccc4ccccc43)o2)c1	0.92	i
CCOc1ccc(CCNC(=O)C(O)c2ccccc2)cc1 (stereo not given)	0.18	i
O=C(CCC(=O)N1CCCCC1)Nc1ccc(Cl)c(Cl)c1	/	i
CC(=O)NC(CC(=O)NC1CCCCCC1)c1ccccc1 (stereo not given)	1.35	i
CCOc1ccc(NC(=O)c2c[nH]n3c(=O)cc(C4CCN(C(=O)OC(C)(C)C)CC4)nc23)cc1	8.55*	i
COc1ccc(CNC(=O)CN(C)S(=O)(=O)c2ccc(Cl)cc2)cc1	/	i
Cc1cccc(N2CCN(C(=O)c3ccc4c(c3)c(C)c(C)n4C)CC2C)c1 (stereo not given)	-6.07	-6.07*
COc1ccc(C(NC=O)c2cc(OC)c(OC)cc2Br)cc1OC (stereo not given)	0.65	i
CC(=O)Nc1ccc(NCN2C(=O)C3C4CCC(C4)C3C2=O)cc1 (stereo not given)	1.22	i
CC(C)(C)CC(=O)N[C@@H](Cc1ccccc1)c1nc2ccccc2[nH]1	-7.25	-7.25*
Cc1ccc(C(=O)NCC(c2ccco2)N2CCc3ccccc32)cc1C (stereo not given)	-6.19	-6.19*
COCCCNc1nc(CC(C)C)nc2c1nnn2Cc1ccccc1	/	i
O=C(CNC(c1ccccc1)c1ccccc1)Nc1ccccc1-c1ccccc1	-6.3	-6.3*
CCc1cccc(C)c1Nc1nc2ccccc2n2cnnc12	/	i
CCN(CC)CCOc1ccc(/C(=C(\Cl)c2ccccc2)c2ccccc2)cc1	-7.56	-7.56*
CCCc1nc(SCC(=O)N2CCCCCC2)c2c(=O)n(C)c(=O)n(C)c2n1	19*	i
COc1cccc(-n2nnnc2S(C)(=O)=O)c1	-7.78	-7.78*
COC(=O)c1cc(NC(=O)c2cccc(C(F)(F)F)c2)c(=O)oc1C	/	i
CC(C)(C)C(=O)Cn1c(=N)n(Cc2ccccc2)c2ccccc21	-6.24	-6.24*
Fc1cccc2sc(Nc3nc4cc5c(cc4s3)OCO5)nc12	6.87*	i
CC(=O)/C(=N/Nc1ccccc1C)N1CCOCC1	1.91	i
O=C(CNC(c1ccccc1)c1ccccc1)NCc1ccccc1Cl	-5.98	-5.98*
SMILES	KCNQ2 pot	KCNQ2 block
CN(C)c1nc(SCC(=O)Nc2ccccc2)nc(N2CCOCC2)n1	6.36*	i
CC1Cc2ccccc2N1C(=O)CCn1cccn1 (stereo not given)	/	i
CCCOP(=O)(c1ccc(N(C)C)cc1)C(Nc1ccccc1)c1ccc(C)cc1 (stereo not given)	/	i
COc1ccc(C(=O)/C=C/c2cccs2)c(OC(=O)N2CCOCC2)c1	0.23	i
O=C(NC12CC3CC(CC(C3)C1)C2)c1ccccc1	/	i
COc1ccc(-c2noc(CSc3nnc(Cc4ccccc4)n3-c3ccc(Cl)cc3)n2)cc1	/	i
O=C(NNC(=O)c1cc(-c2ccncc2)nc2ccccc12)Nc1ccc(F)cc1	1.77	i
Cc1cccc(NC(=O)N2CCCC(CNC(=O)c3ccccc3Cl)C2)c1C (stereo not given)	-8.24	-8.24*
C=CCOC(=O)C1=C[C@H](c2ccc3c(c2)OCO3)C[C@H](OCCCCO)O1	/	i
Cc1ccc(Cn2c(C(C)Nc3nc(C)cs3)nc3cc(Cl)c(Cl)cc32)cc1 (stereo not given)	/	i
COc1ccc(S(=O)(=O)N2CCCC(C(=O)NCc3ccco3)C2)cc1Cl (stereo not given)	/	i
O=C(c1ccco1)N1CCCN(Cc2nc(-c3ccc4c(c3)OCO4)no2)CC1	1.57	i
COC(=O)c1cc(=O)n(Cc2ccc(F)cc2)c(=Nc2ccccc2)s1	-5.8	-5.8*
COc1ccc(CNC(=O)c2csnn2)cc1	/	i
CS(=O)(=O)Nc1ccc(C2=NN(S(C)(=O)=O)C(c3ccc4c(c3)OCO4)C2)cc1 (stereo not given)	/	i
COc1ccc(C2/C=C\CN(C(=O)Nc3ccccc3-c3ccccc3)CC(=O)N2Cc2ccc(F)cc2)cc1 (stereo not given)	-6.4	-6.4*
CC1=CC(C)(C)N(C(=O)c2ccccc2)c2ccccc21	-5.57	-5.57*
Cc1nn(C)c(C(=O)N/N=C/c2ccccn2)c1[N+](=O)[O-]	0.06	i
CC1(c2ccccc2)CC(C)(C)N2C(=O)Cc3cccc1c32 (stereo not given)	-7.65	-7.65*
Cc1cc(/C=N\NC(=O)CC(=O)NC2CCCCC2)c(C)n1-c1cccc(Cl)c1Cl	4.7	i
CCOC(=O)[C@@H]1[C@H]2COc3ccccc3[C@H]2N2C(=O)N(c3ccccc3)C(=O)[C@]12C	4.22	i
CC(=O)Nc1ccc2c(c1)nc(CCN1CCN(c3ccccn3)CC1)n2C	/	i
COc1ccc(C(=O)N/N=C2\CCc3ccccc32)cc1OC	0.19	i
